From PubChem BioAssay AID1159580 (chemical genetic matrix, 2015)
About 2,000 (36%) of roughly 5,500 compounds were called active. Not shown: some 18% with an inconclusive outcome. Rule as the data show it: active = normalized growth mostly below about 0.91 (no sharp cut-off); inconclusive = no clear call, values can overlap the other calls; inactive = mostly above about 0.92. The list shows a part of the results.

Test: chemical genetic growth profiling, strain panel (AID 1159580);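 also: tested at 20 µM; growth read once vehicle control cultures reached saturation at 30 °C; 1 = growth at the plate median or of vehicle wells; lower values mean less growth of the strain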
Conditions: growth OD
[1] = S. cerevisiae deletion strains, locus YAL013W, strain DEP1, hits give low values
[2] = S. cerevisiae deletion strains, locus YGR078C, strain PAC10, hits give low values
[3] = S. cerevisiae deletion strains, locus YJR075W, strain HOC1, hits give low values
[4] = S. cerevisiae deletion strains, locus YMR307W, strain GAS1, hits give low values
[5] = S. cerevisiae deletion strains, locus YNL153C, strain GIM3, hits give low values

Measured: normalized growth

COc1ccccc1N1CCN(S(=O)(=O)c2ccc(C(F)(F)F)cc2)CC1
inactive: [1] 1 | S. cerevisiae deletion strains, locus YBR229C, strain ROT2, hits give low values 0.99 | S. cerevisiae deletion strains, locus YCL061C, strain MRC1, hits give low values 0.985 | S. cerevisiae deletion strains, locus YDL101C, strain DUN1, hits give low values 1.01 | S. cerevisiae deletion strains, locus YDR150W, strain NUM1, hits give low values 0.989 | S. cerevisiae deletion strains, locus YEL061C, strain CIN8, hits give low values 1.02 | [2] 1 | S. cerevisiae deletion strains, locus YHR030C, strain SLT2, hits give low values 1.09 | S. cerevisiae deletion strains, locus YHR087W, strain rtc3, hits give low values 1.03 | S. cerevisiae deletion strains, locus YJL187C, strain SWE1, hits give low values 0.985 | S. cerevisiae deletion strains, locus YJR043C, strain POL32, hits give low values 0.998 | [3] 0.99 | S. cerevisiae deletion strains, locus YKL190W, strain CNB1, hits give low values 0.965 | S. cerevisiae deletion strains, locus YLR039C, strain RIC1, hits give low values 0.952 | S. cerevisiae deletion strains, locus YLR058C, strain SHM2 (second series), hits give low values 0.987 | S. cerevisiae deletion strains, locus YLR085C, strain ARP6, hits give low values 0.927 | S. cerevisiae deletion strains, locus YLR262C, strain YPT6, hits give low values 0.962 | S. cerevisiae deletion strains, locus YML094W, strain GIM5, hits give low values 0.995 | S. cerevisiae deletion strains, locus YMR219W, strain ESC1, hits give low values 0.989 | S. cerevisiae deletion strains, locus YMR263W, strain SAP30, hits give low values 0.977 | [4] 1.04 | [5] 1 | S. cerevisiae deletion strains, locus YNL298W, strain CLA4 (second series), hits give low values 1.01 | S. cerevisiae deletion strains, locus YNL322C, strain KRE1, hits give low values 0.99 | S. cerevisiae deletion strains, locus YNR030W, strain Alg12, hits give low values 1 | S. cerevisiae deletion strains, locus YOL006C, strain TOP1, hits give low values 1.03 | S. cerevisiae deletion strains, locus YPL055C, strain LGE1, hits give low values 0.988 | S. cerevisiae deletion strains, locus YPL241C, strain CIN2, hits give low values 0.888 | S. cerevisiae deletion strains, locus YPR135W, strain CTF4, hits give low values 0.983 | S. cerevisiae strains, strain wild type, hits give low values 0.976

NCCNC(=O)c1ncsc1-c1cccc(F)c1
inactive: [1] 1.02 | S. cerevisiae deletion strains, locus YAL040C, strain CLN3, hits give low values 0.986 | S. cerevisiae deletion strains, locus YCL061C, strain MRC1 (second series), hits give low values 0.991 | S. cerevisiae deletion strains, locus YDR363W, strain ESC2, hits give low values 1.02 | S. cerevisiae deletion strains, locus YER002W, strain NOP16, hits give low values 1 | [2] 0.989 | [3] 1.01 | [4] 1 | S. cerevisiae deletion strains, locus YNL128W, strain TEP1, hits give low values 0.99 | [5] 0.983 | S. cerevisiae deletion strains, locus YNL175C, strain NOP13, hits give low values 0.984 | S. cerevisiae deletion strains, locus YNL197C, strain WHI3, hits give low values 0.989 | S. cerevisiae deletion strains, locus YNL224C, strain SQS1, hits give low values 0.996 | S. cerevisiae deletion strains, locus YOR083W, strain WHI5 (second series), hits give low values 0.974
